In ChEMBL document CHEMBL1157539, “Thousands of chemical starting points for antimalarial lead identification” (Nature, 2010):

tested on: Plasmodium falciparum; test: GSK_TCMDC: Inhibition of Plasmodium falciparum 3D7 in whole red blood cells, using parasite LDH activity as an index of growth. Test compounds present at 2uM; format: functional

Going from COc1ccc(Nc2nccc(NCCNC(=O)c3cc4ccccc4s3)n2)cc1 to CN(C)CCNCc1ccc(-c2ccc3c(Nc4ccc(Cl)cc4F)ccnc3c2)o1, the Inhibition rises from 98% to 99%.

Compared with O=C(C=Cc1ccc(Cl)c(Cl)c1)NCCCCCN1CCCC(CCCNC(=O)c2cccs2)C1 (stereo unspecified), O=C(Nc1cc(F)cc(F)c1)NC1CCN(CCCCCNC(=O)C2CC2c2ccc(Cl)c(Cl)c2)CC1 (stereo unspecified) is higher in Inhibition: 89% for the first, 100% for the second.

First: Cc1nn(CC(C)C)c2sc(C(=O)Nc3nc(-c4ccccn4)cs3)cc12
Second: Cc1nc(-c2nc(NCc3ccncc3)ncc2-c2ccsc2)sc1C
The Inhibition of the first is higher: 96% for the first, 91% for the second.

First: Cc1cccc2nc(-c3ccc(-c4cccc(NC(=O)Nc5ccccc5)c4)cc3)[nH]c12
Second: O=C(O)C(F)(F)F.c1ccc(CNCc2cccc(-c3ccc(-c4nc5ccccc5[nH]4)cc3)c2)cc1
The Inhibition of the first is higher: 100% for the first, 97% for the second.

Going from O=C(O)C(F)(F)F.c1ccc(CCNCc2ccc(-c3ccc(CNC4CCN(Cc5ccccc5)CC4)cc3)nc2)cc1 to Cc1cc(-c2cccc(CNC3CCN(C)CC3)c2)ccc1S(=O)(=O)NCCc1ccccn1.O=C(O)C(F)(F)F, the Inhibition falls from 100% to 97%.

First: Nc1ncc(-c2cn[nH]c2)cc1-c1nc2ccc(Cl)cc2[nH]1
Second: Cn1cc(C(=O)Nc2cccc(-c3cccc(-c4nc5cc(F)ccc5[nH]4)c3)c2)n(C)c1=O
The Inhibition of the first is higher: 100% for the first, 98% for the second.

Going from COc1ccc(Nc2ncc(Cl)c(Nc3cccnc3C(N)=O)n2)cc1N1CCN(C)CC1.Cl to O=C(N[C@@H](CC1CCCCC1)C(=O)NCCN1CCCC1)c1ccc(O)c(-c2ccc(Cl)c(Cl)c2)c1, the Inhibition rises from 95% to 99%.

Compared with Cc1ccc(S(=O)(=O)c2nc(S(=O)(=O)c3ccccc3)sc2NCC2CCCO2)cc1 (stereo unspecified), O=C(O)C(F)(F)F.c1ccc2[nH]c(-c3ccc(-c4ccc(CNCC5CCCO5)cc4)s3)nc2c1 (stereo unspecified) is higher in Inhibition: 88% for the first, 100% for the second.

CC(CN(C)C)C(=O)Nc1ccc(-c2ccc(-c3nc4cc(C(F)(F)F)ccc4[nH]3)cc2)cc1 (stereo unspecified) and O=C(Nc1cccc(-c2ccc(CN3CCCC3)cc2)c1)c1ccc(Cl)cc1.O=C(O)C(F)(F)F are the same in Inhibition: 100% for the first, 100% for the second.

Compared with Cc1ccc(N2C(N)=NC(N)=NC2(C)C)cc1Cl.Cl, Cc1nc2nc(N)nc(N)c2c(C)c1Cc1ccccc1Br.Cl is higher in Inhibition: 90% for the first, 92% for the second.

First: CC(C)C[C@@H](C(=O)N[C@@H](CCCCNC(=O)OCc1ccccc1)C(=O)Nc1nccs1)[C@H](C)N(O)C=O
Second: CCNc1cc(C(=O)N[C@@H](Cc2ccccc2)[C@H](O)CNC(CC)c2cccc(Cl)c2)cc(N2CCCCS2(=O)=O)c1.Cl (stereo partly specified)
The Inhibition of the first is lower: 99% for the first, 100% for the second.

First: CC(C)CC(=O)N1CCNC[C@@H]1C(=O)NCCSCc1c(F)cccc1Cl.O=C(O)C(F)(F)F
Second: COc1ccc(-c2cccc(NC(=O)c3cccc(C#N)c3)c2)cc1CN(C)CCN(C)C.O=C(O)C(F)(F)F
The Inhibition of the first is lower: 86% for the first, 99% for the second.

Cc1[nH]c(C)c(-c2ccc(Oc3ccc(OC(F)(F)F)cc3)cc2)c(=O)c1Br and Clc1ccc(CNCCCCCCNCc2ccc(Cl)cc2)cc1.O=C(O)c1ccc2ccccc2c1O are the same in Inhibition: 96% for the first, 96% for the second.
